Results reported in PubChem BioAssay AID2685 (National Center for Advancing Translational Sciences (NCATS), 2010).
Hit rate of the full screen: of about 320,000 compounds, about 2,100 (0.66%) were called active. About 53% were inconclusive and are not listed. Calls follow the shape of the dose curve; as a rule, active = well fitted inhibition curve with a large enough effect in the signal ratio, with a control signal flat (not every such curve was filed as active); inconclusive = small, poorly fitted or top-dose-only effect, or effect the other way, or a change in a side signal; inactive = flat fitted curve, though single readings scatter; the % refers to the signal ratio. The full list was thinned out, with actives kept by preference.
Potency is read from the fitted curve at half-maximal effect.

Assay: qHTS Assay for Lipid Storage Modulators in Drosophila S3 Cells;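 as to cell number change: cells counted by Cell Tracker Red CMTPX staining in the red channel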; as to lipid storage change, negative = inhibition: % is scaled to controls: 0 for no effect and ±100 for the full control effect
Details: BODIPY lipid droplet fluorescence, 18-24 h, cells fed with added oleic acid; cell number change: measured here: cell count max response; series mostly up to 46.1 µM; lipid storage change, negative = inhibition: at the top concentration
Outline: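 Laser-scanning cytometry quantifies lipid droplet accumulation (500–530 nm total intensity; droplet/cell object ratio) in oleic acid-fed (400 uM added) Drosophila S3 cells treated with a concentration series. 20 uM Triacsin C defined 100% inhibition.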
In the case of COC(=O)/C(C#N)=C\c1c(OC)[nH]c2ccccc12, the “lipid storage change, negative = inhibition” value is reported as -1.4% (inactive) and the cell number change is reported as -7.03%.
For COc1cccc(NC(=O)CCNC(=O)c2ccccc2Cl)c1, the “lipid storage change, negative = inhibition” value was -15.6% (inactive) and the cell number change was -13.1%.
With COc1ccc(OC)c(NC(=O)CSc2ncccc2C(=O)O)c1 the “outcome” value was “inactive”.
For COc1ccccc1NC(=O)CCc1nnc2ccc(N3CCC4(CC3)OCCO4)nn12, the Potency was 2.06 µM (active) and the cell number change was -20.4%.
In the case of O=C(COc1ccc(Cl)cc1)Nc1ccc(N2CCN(C(=O)c3ccco3)CC2)cc1, the “lipid storage change, negative = inhibition” value is reported as -3.43% (inactive) and the cell number change is reported as -2.54%.
With CC(C)c1onc(C(=O)N2CCCCC2)c1[N+](=O)[O-] the Potency was 0.82 µM (active) and the cell number change was -22.7%.
In the case of O=C(/C=C/c1ccco1)N(Cc1ccccc1F)C1CCS(=O)(=O)C1 (centres undefined), the “lipid storage change, negative = inhibition” value is reported as 23.1% (inactive) and the cell number change is reported as 19.4%.
For N=C1/C(=C\c2ccc(-c3cccc(Cl)c3)o2)C(=O)N=C2SC=C(c3ccccc3)N12, the “outcome” value was “inactive” and the cell number change was -13.8%.
In the case of Cc1cc(Br)cc2c1NC(=O)C2(O)CC(=O)c1ccco1 (centres undefined), the cell number change is reported as 3.68% and the lipid storage change, negative = inhibition is reported as 9.35% [at 9.22 µM] (inactive).
In the case of Cc1[nH]c(C)c(S(=O)(=O)N(Cc2ccccc2)C(C)(C)C)c1C(=O)N1CCCC1, the “lipid storage change, negative = inhibition” value is reported as -19% (inactive) and the cell number change is reported as -27.6%.
For CCOC(=O)c1c(NC(=O)CSc2nnc(C)c(=O)[nH]2)sc(C)c1-c1ccc(C)cc1, the “lipid storage change, negative = inhibition” value was -16.6% (inactive) and the cell number change was 18.2%.
With Cc1nn(Cc2ccc(C(=O)O)o2)c(C)c1[N+](=O)[O-] the “lipid storage change, negative = inhibition” value was -2.98% (inactive) and the cell number change was 19.3%.
In the case of CC1CN(C(=O)c2ccc(COc3ccccc3Br)o2)CC(C)O1 (centres undefined), the “lipid storage change, negative = inhibition” value is reported as 15.9% (inactive) and the cell number change is reported as 21.6%.
In the case of CCn1c(C)c(C(C)=O)c(SC)nc1=S, the Potency is reported as 23.1 µM (active) and the cell number change is reported as -9.08%.
For CCOC(=O)CN1C(=O)SC(Nc2ccc(C)cc2)C1=O (centres undefined), the “lipid storage change, negative = inhibition” value was 1.4% (inactive) and the cell number change was 0.723%.
With O=C(Cn1cncn1)NCc1cccc2ccccc12 the “lipid storage change, negative = inhibition” value was 5.26% (inactive) and the cell number change was -12.1%.
For O=C(CN1C(=O)C2CC=CCC2C1=O)NC1=NCCS1 (centres undefined), the “lipid storage change, negative = inhibition” value was -0.923% (inactive) and the cell number change was 4.96%.
For COc1ccc(C(C(=O)NC2CCCC2)N(C(=O)c2snc(C(N)=O)c2N)c2cc(C)ccc2OC)cc1OC (centres undefined), the “lipid storage change, negative = inhibition” value was -18.1% (inactive) and the cell number change was -1.28%.
With CCCCn1nc2cc(C(=O)NCc3ccc(OC)cc3)ccc2c1OCC the “outcome” value was “inactive” and the cell number change was -2.9%.
In the case of CCOc1ccccc1NC(=O)Cn1c(=O)oc2cc(Cl)ccc21, the “lipid storage change, negative = inhibition” value is reported as 6.22% (inactive) and the cell number change is reported as 6.12%.
In the case of CCN(c1ccccc1)S(=O)(=O)c1ccc(OC)c(NC(=O)CN2C(=O)NC(C)(C)C2=O)c1, the “lipid storage change, negative = inhibition” value is reported as 9.62% (inactive) and the cell number change is reported as -3.73%.
With O=C(NC12CC3CC(CC(C3)C1)C2)c1ccc(Br)o1 the “lipid storage change, negative = inhibition” value was -6.92% (inactive) and the cell number change was -22.8%.
In the case of CN(Cc1ccccc1)S(=O)(=O)c1ccc(OCC(=O)Nc2cccc([N+](=O)[O-])c2)cc1, the “lipid storage change, negative = inhibition” value is reported as 5.75% (inactive) and the cell number change is reported as 18.8%.
In the case of CC(=O)N1N=C(c2ccccc2OC(=O)/C=C/c2ccccc2)CC1c1ccccc1 (centres undefined), the “lipid storage change, negative = inhibition” value is reported as -2.65% (inactive).
For O=C(CCNS(=O)(=O)c1ccc(Cl)cc1)N1CCN(Cc2ccccc2)CC1, the “lipid storage change, negative = inhibition” value was -8.38% (inactive) and the cell number change was -14.8%.
In the case of O=C1c2ccccc2C(=O)c2c1cccc2N1CCN(Cc2ccccc2)CC1, the Potency is reported as 18.4 µM (active).
In the case of CC(=O)c1ccc(NC(=O)Nc2ccc(S(=O)(=O)N3CCCC3)cc2)cc1, the Potency is reported as 9.2 µM (active) and the cell number change is reported as -4.34%.
For CN1C(=O)/C(=C/c2cc(C(C)(C)C)c(O)c(C(C)(C)C)c2)NC1=S, the “outcome” value was “inactive”.
With CS(=O)(=O)c1cccc(C(=O)Nc2cccc(-c3nc4ccccc4[nH]3)c2)c1 the Potency was 7.31 µM (active) and the cell number change was -15%.
For Cc1cccc(N2CCN(C(=O)COc3ccc4c(c3)CCC4)CC2)c1C, the “lipid storage change, negative = inhibition” value was 0.152% (inactive) and the cell number change was 1.12%.
With Cc1cc(NS(=O)(=O)c2ccc(NC(=O)CN3C(=O)c4ccccc4C3=O)cc2)nc(C)n1 the “outcome” value was “inactive”.
With CCC(OC(=O)c1cccs1)C(=O)NCc1ccc(C)cc1 (centres undefined) the “outcome” value was “inactive” and the cell number change was -0.108%.
With O=S(=O)(c1cccc(C(F)(F)F)c1)N1CCCC1c1cccnc1 (centres undefined) the “lipid storage change, negative = inhibition” value was 9.53% (inactive) and the cell number change was 4.77%.
In the case of COc1ccc(NC(=O)Nc2ccc(C(=O)N3CCOCC3)cc2)cc1OC, the “lipid storage change, negative = inhibition” value is reported as -17% (inactive) and the cell number change is reported as -17.3%.
With CCC1CN(C(=O)N2CCC(C(=O)NCc3cc(OC)c(OC)c(OC)c3)CC2)c2ccccc2O1 (centres undefined) the “outcome” value was “inactive” and the cell number change was -18%.
With CCCCn1c(=N)n(CC(=O)O)c2ccccc21 the “lipid storage change, negative = inhibition” value was -7.08% (inactive) and the cell number change was -0.932%.
In the case of CCOc1ccccc1NCc1cc(=O)oc2cc(C)c(O)cc12, the Potency is reported as 3.66 µM (active) and the cell number change is reported as -1.8%.
For CCCNc1c(F)c(F)c2c(C)c3ccccc3nc2c1F, the Potency was 14.6 µM (active) and the cell number change was 13.7%.
For COC(=O)N1[C@H](Cc2ccccc2)C=C[C@]1(C)C(=O)O, the “outcome” value was “inactive” and the cell number change was -7.24%.
For COc1ccc(NC(=O)CC2C(=O)N(C)C(=S)N2Cc2ccc3c(c2)OCO3)cc1 (centres undefined), the “lipid storage change, negative = inhibition” value was -26.7% (inactive) and the cell number change was 20%.
With Cc1ccc(C(=O)NCc2ccco2)cc1S(=O)(=O)N1CCCC1 the “lipid storage change, negative = inhibition” value was -9.67% (inactive) and the cell number change was 15%.
In the case of Cn1c(CCNC(=O)c2ccc(Cl)cc2)n[nH]c1=S, the “outcome” value is reported as “inactive” and the cell number change is reported as -13.4%.
In the case of COc1cc(/C=C2\SC(=S)N(CC(=O)Nc3ccc(O)cc3)C2=O)cc(OC)c1OC, the “lipid storage change, negative = inhibition” value is reported as 12.1% (inactive) and the cell number change is reported as 19.7%.
For O=C(Nc1ccc(Cl)c(Cl)c1)OCCNC(=O)c1ccncc1, the “lipid storage change, negative = inhibition” value was 6.78% (inactive) and the cell number change was 19.3%.
In the case of CCC(=O)N(c1ccc(C(=O)O)cc1)c1nc(-c2ccc(OC)cc2)c(C)s1, the “lipid storage change, negative = inhibition” value is reported as 1.19% (inactive) and the cell number change is reported as -9.44%.
For Nc1nc(/C=C/c2cccnc2)nc(-c2ccccc2O)n1, the “lipid storage change, negative = inhibition” value was -12.8% (inactive) and the cell number change was -9.25%.
With COc1cccc(CNS(=O)(=O)c2ccc3c(c2)CC(C)N3C(=O)C2CC2)c1 (centres undefined) the Potency was 11.6 µM (active) and the cell number change was -26.9%.
With Cc1ccc(Nc2nc(N)nc(CN3CCN(C)CC3)n2)cc1C the “lipid storage change, negative = inhibition” value was 2.99% (inactive) and the cell number change was 7.98%.
In the case of CN1C(=O)C(O)(CC(=O)/C=C\c2ccc3c(c2)OCO3)c2ccccc21 (centres undefined), the Potency is reported as 0.366 µM (active) and the cell number change is reported as -43.9%.
In the case of COc1ccccc1Nc1nc(N)nc(CSC(=S)N2CCC(C)CC2)n1, the “lipid storage change, negative = inhibition” value is reported as 15.2% (inactive) and the cell number change is reported as 8.57%.
In the case of O=C(/C=C/c1ccccc1)NC(NC(=S)Nc1cc(Cl)ccc1Cl)C(Cl)(Cl)Cl (centres undefined), the Potency is reported as 16.4 µM (active) and the cell number change is reported as -23.7%.
For CN1CCN(C(=O)c2cc(Cl)ccc2NC(=O)c2ccc(Cl)cc2Cl)CC1, the “lipid storage change, negative = inhibition” value was -0.54% (inactive).
For COc1ccccc1NC(=O)c1c(Nc2ccccc2C)sc(C(=O)Nc2cccc(Cl)c2)c1N, the Potency was 1.64 µM (active) and the cell number change was -26.6%.
With Cc1cc(C)c(C)c(S(=O)(=O)N2CCC(C(=O)N3CCCC3)CC2)c1C the “lipid storage change, negative = inhibition” value was -11% (inactive) and the cell number change was 0.752%.
With O=C(NCc1nc2ccccc2[nH]1)C1=C[C@H](c2csc3ccccc23)C[C@H](OCc2ccc(CO)cc2)O1 the “lipid storage change, negative = inhibition” value was 14.1% (inactive) and the cell number change was 13.4%.
For C=C(C)CSc1nnc([C@@H]2CCCN2C(=O)OC(C)(C)C)o1, the “lipid storage change, negative = inhibition” value was 3.39% (inactive) and the cell number change was 9.31%.
With CCC(C)Nc1nc2c(C)cccn2c(=O)c1C=Nc1ccc(OC)cc1 (centres undefined) the “outcome” value was “inactive”.
In the case of CCCCn1c(N)c(N(CC)C(=O)C2CCCC2)c(=O)[nH]c1=O, the “lipid storage change, negative = inhibition” value is reported as 1.39% (inactive) and the cell number change is reported as 14.7%.
For COC(=O)c1sccc1NC(=O)CC1C(=O)NCCN1C(=O)c1c(F)cccc1Cl (centres undefined), the “lipid storage change, negative = inhibition” value was 4.81% (inactive) and the cell number change was 12.2%.
For CCOc1ccc(NC(=S)NC(=O)C2CCCC2)cc1, the “lipid storage change, negative = inhibition” value was -6.34% (inactive).
With CCOC(=O)C1=C(N)OC2=C(C(=O)CC(C)(C)C2)C1c1cccnc1 (centres undefined) the “lipid storage change, negative = inhibition” value was 26.8% (inactive) and the cell number change was -4.63%.
